Source: PubChem BioAssay (Tox21)
Several values for one entry are separate records, joined by “and”; a condition that tells them apart may be missing. Equal values may be shown once. Inconclusive results are not listed. A call without a number means that no potency is given here. Where a structure was tested more than once in an assay, its records may differ in their call. Activity calls are given as the source filed them. The call rests on the fitted dose curve; in most records, active means well fitted curve in the direction sought with a large enough effect in the repeat runs; inconclusive means weak or mixed curves; inactive means no such curve, though single readings can be large; an effect the other way counts as inactive or inconclusive.

Tests used:
[1] = A CellTox Green Cytotoxicity Assay to monitor cytotoxicity in HEK293 cells - 40 hour (AID 1224871); conditions: CellTox Green fluorescence; series mostly up to 76.8 µM; further: nearly all actives have a fitted effect of over 45% in size
Summary of the method: (§1)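 HEK293 cells, 600/well, were preincubated 5 hours and then exposed to compounds at 37 C for up to 40 hours. A cell-impermeant cyanine dye staining dead-cell DNA was read by fluorescence at 0, 8, 16, 24, 32 and 40 h time points.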

[2] = qHTS RealTime-Glo MT Cell Viability Assay in HEK293 cells - 16 hour (AID 1224872); conditions: RealTime-Glo luminescence; series mostly up to 76.8 µM; further: nearly all actives have a fitted effect of over 50% in size
Summary of the method: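 Luminescence generated by NanoLuc from substrate produced by living HEK293 cells served as the viability signal. Each value reflects the reading at its stated time point during continuous 40 h compound exposure at 37 C.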

[3] = qHTS RealTime-Glo MT Cell Viability Assay in HepG2 cells - 8 hour (AID 1224873); conditions: RealTime-Glo luminescence; series mostly up to 76.8 µM; further: nearly all actives have a fitted effect of over 55% in size
Summary of the method: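 HepG2 cells (600/well) mixed with RealTime-Glo MT reagent, settled 5 h at 37 C/5% CO2 before compound addition. Nonlytic NanoLuc luminescence from viable-cell prosubstrate reduction read repeatedly during 40 h treatment at 37 C.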

[4] = A CellTox Green Cytotoxicity Assay to monitor cytotoxicity in HEK293 cells - 24 hour (AID 1224875); conditions: CellTox Green fluorescence; series mostly up to 76.8 µM; further: nearly all actives have a fitted effect of over 45% in size
Summary of the method: as §1

[5] = A CellTox Green Cytotoxicity Assay to monitor cytotoxicity in HepG2 cells - 16 hour (AID 1224876); conditions: CellTox Green fluorescence; series mostly up to 76.8 µM; further: nearly all actives have a fitted effect of over 45% in size
Summary of the method: (§2)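 HepG2 cells, 600/well, preincubated 5 h with CellTox Green dye, then exposed to Tox21 compounds in DMSO at 37 C for up to 40 h. Dead-cell DNA fluorescence read at the indicated time point.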

[6] = qHTS RealTime-Glo MT Cell Viability Assay in HepG2 cells - 32 hour (AID 1224877); conditions: RealTime-Glo luminescence; series mostly up to 76.8 µM; further: nearly all actives have a fitted effect of over 55% in size
Summary of the method: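 Tox21 10K library screened in qHTS format on HepG2 cells carrying RealTime-Glo reagents. Compounds were added after a 5 h preincubation, and the luminescent signal from continuous culture was measured repeatedly during 40 h treatment.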

[7] = A CellTox Green Cytotoxicity Assay to monitor cytotoxicity in HepG2 cells - 24 hour (AID 1224878); conditions: CellTox Green fluorescence; series mostly up to 76.8 µM; further: nearly all actives have a fitted effect of over 45% in size
Summary of the method: as §2

[8] = A CellTox Green Cytotoxicity Assay to monitor cytotoxicity in HepG2 cells - 40 hour (AID 1224879); conditions: CellTox Green fluorescence; series mostly up to 76.8 µM; further: nearly all actives have a fitted effect of over 40% in size
Summary of the method: as §2

[9] = qHTS RealTime-Glo MT Cell Viability Assay in HEK293 cells - 0 hour (AID 1224880); conditions: RealTime-Glo luminescence; series mostly up to 76.8 µM; further: nearly all actives have a fitted effect of over 45% in size
Summary of the method: (§3)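 600 cells/well were plated with the nonlytic NanoLuc/prosubstrate reagent, pre-incubated 5 h, then given 23 nL of compound in DMSO. Incubation at 37 C for 40 h, with luminescence from viable-cell-reduced substrate read repeatedly from 0 h.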

[10] = qHTS RealTime-Glo MT Cell Viability Assay in HEK293 cells - 40 hour (AID 1224874); conditions: RealTime-Glo luminescence; max response: stronger effect = lower value; further: nearly all actives have a fitted effect of over 50% in size
Summary of the method: as §3
Potency means the concentration at half of the fitted maximal effect.

| SMILES | Potency [1] | Potency [2] | Potency [3] | Potency [4] | Potency [5] | Potency [6] | Potency [7] | Potency [8] | Potency [9] | Potency [10] | max response [10] |
| --- | --- | --- | --- | --- | --- | --- | --- | --- | --- | --- | --- |
| Cc1ccc(C)cc1 | inactive | inactive | inactive | inactive | inactive | inactive | inactive | inactive | inactive | – | – |
| CCN(CCN)c1cccc(C)c1 | inactive | inactive | inactive | inactive | inactive | inactive | inactive | inactive | inactive | – | – |
| O=C(O)[C@H](O)[C@@H](O)[C@H](O[C@@H]1O[C@H](CO)[C@H](O)[C@H](O)[C@H]1O)[C@H](O)CO | inactive | inactive | inactive | inactive | inactive | inactive | inactive | inactive | – | – | – |
| CCCCCCCC/C=C\CCCCCCCCN | 23.9 µM (active) | 21.3 µM (active) | – | 21.3 µM (active) | – | – | – | – | – | – | – |
| Clc1ccnc(Cl)n1 | inactive | inactive | inactive | inactive | inactive | inactive | inactive | inactive | inactive | – | – |
| c1cnccn1 | inactive | inactive | inactive | inactive | inactive | inactive | inactive | inactive | inactive | – | – |
| CC(C)=CCNc1ncnc2c1ncn2[C@@H]1O[C@H](CO)[C@@H](O)[C@H]1O | inactive | inactive | inactive | inactive | – | inactive | – | – | inactive | – | – |
| Nc1ccc(C(=O)O)c(O)c1 | inactive | inactive | inactive | inactive | inactive | inactive | – | – | inactive | – | – |
| COC1=C(OC)C(=O)C(CCCCCCCCCCO)=C(C)C1=O | inactive | 2.39 µM (active) | – | inactive | inactive | inactive | inactive | inactive | inactive | 5.35 µM (active) | – |
| O=C1NC(=O)[C@@H]2CC=CC[C@H]12 | inactive | inactive | inactive | inactive | inactive | inactive | inactive | – | inactive | – | – |
| Cc1cc(-n2nc3ccc(Cl)cc3n2)c(O)c(C(C)(C)C)c1 | inactive | inactive | inactive | inactive | inactive | inactive | inactive | inactive | inactive | – | – |
| CC1=Nc2ccccc2C1(C)C | inactive | inactive | inactive | inactive | – | inactive | 49 µM (active) | 38.9 µM (active) | inactive | – | – |
| [Cu+] | inactive | inactive | inactive | inactive | – | 49 µM (active) | inactive | inactive | – | – | – |
| COc1cccc2c1C(=O)c1c(O)c3c(c(O)c1C2=O)C[C@@](O)(C(C)=O)C[C@@H]3O[C@H]1C[C@H](N)[C@H](O)[C@H](C)O1 | 43.9 µM (active) and inactive | 6.2 µM (active) and 151 nM (active) | 49.3 µM (active) | – | inactive | 22 µM (active) | inactive | inactive | inactive | 62 nM (active) and 3 nM (active) | – |
| CCCC(=O)OCOC(=O)C1=C(C)NC(C)=C(C(=O)OC)C1c1cccc(Cl)c1Cl (centres undefined) | inactive | inactive | – | inactive | inactive | inactive | inactive | inactive | 9.52 µM (active) | – | – |
| O=C(Nc1ccc2c(O)c(N=Nc3ccc(N=Nc4ccc(S(=O)(=O)O)cc4)cc3)c(S(=O)(=O)O)cc2c1)c1ccccc1 | inactive | inactive | – | inactive | inactive | – | inactive | inactive | – | – | -19.7% (inactive) |
| CC/C=C\CCCCCO | inactive | inactive | inactive | inactive | inactive | inactive | – | – | inactive | – | – |
| COC(C)=O | inactive | inactive | inactive | inactive | inactive | inactive | inactive | inactive | – | – | – |
| Fc1ccc(C(c2ccc(F)cc2)N2CCNCC2)cc1 | inactive | inactive | inactive | inactive | – | inactive | – | – | – | – | – |
| O=C(/C=C/c1ccccc1)OC/C=C/c1ccccc1 | inactive | inactive | inactive | – | inactive | inactive | inactive | inactive | inactive | – | -1.97% (inactive) |
| Cc1c(C)c2c(c(C)c1OC(=O)c1cccnc1)CC[C@@](C)(CCC[C@H](C)CCC[C@H](C)CCCC(C)C)O2 | inactive | inactive | inactive | inactive | inactive | inactive | inactive | inactive | – | – | – |

| SMILES | Potency [1] | Potency [2] | Potency [3] | Potency [4] | Potency [5] | Potency [6] | Potency [7] | Potency [8] | Potency [9] | Potency [10] | max response [10] |
| --- | --- | --- | --- | --- | --- | --- | --- | --- | --- | --- | --- |
| CCCCCCCCCCCCCCCC[N+](C)(C)CC | 43.8 µM (active) and 23.9 µM (active) | 21.9 µM (active) and 6.74 µM (active) | 55.1 µM (active) | 43.8 µM (active) and 23.9 µM (active) | 49.1 µM (active) and 23.9 µM (active) | 21.9 µM (active) and 21.3 µM (active) | 24.6 µM (active) and 21.3 µM (active) | 15.5 µM (active) and 19 µM (active) | inactive | – | – |
| CN1CCN2c3ccccc3Cc3ccccc3C2C1 (centres undefined) | inactive | inactive | inactive | inactive | inactive | inactive | – | – | – | – | – |
| O=C(O)c1ccc2cc(C(=O)O)ccc2c1 | inactive | inactive | inactive | inactive | – | inactive | inactive | inactive | inactive | – | – |
| OCC(F)(F)F | inactive | inactive | inactive | inactive | – | inactive | inactive | inactive | inactive | – | – |
| C#CC1(O)CC[C@H]2[C@@H]3CCC4=CCCC[C@@H]4[C@H]3CC[C@@]21C (some centres undefined) | 34.7 µM (active) and 21.3 µM (active) | 19.5 µM (active) and 21.3 µM (active) | 21.3 µM (active) | 21.9 µM (active) and 21.3 µM (active) | – | 23.9 µM (active) | 34.7 µM (active) and 19 µM (active) | 38.9 µM (active) and 21.3 µM (active) | inactive | – | – |
| COc1cc(S(=O)(=O)O)c(C)cc1N=Nc1c(O)ccc2cc(S(=O)(=O)O)ccc12 | inactive | inactive | – | inactive | inactive | – | inactive | inactive | inactive | – | -10.3% (inactive) |
| CN1CCCCC1CCN1c2ccccc2Sc2ccc(S(C)=O)cc21 (centres undefined) | inactive | inactive | inactive | inactive | inactive | inactive | – | – | – | – | – |
| Cc1cc(C(C)(C)C)cc(C)c1CC1=NCCN1 | inactive | inactive | inactive | inactive | inactive | inactive | inactive | inactive | inactive | – | – |
| Cc1ccc(C(=O)O)cc1 | inactive | inactive | inactive | inactive | – | inactive | – | – | inactive | – | 10% (inactive) |
| Clc1nnc(Cl)c2ccccc12 | inactive | inactive | – | inactive | inactive | inactive | inactive | inactive | – | – | – |
| CCOc1ccc2ccccc2c1C(=O)N[C@@H]1C(=O)N2[C@@H]1SC(C)(C)[C@@H]2C(=O)O | inactive | inactive | inactive | inactive | inactive | inactive | inactive | inactive | – | – | – |
| O=C1c2ccccc2C(=O)N1SC1CCCCC1 | 12.3 µM (active) and 21.9 µM (active) | 34.6 µM (active) and 38.9 µM (active) | 38.9 µM (active) | 13.8 µM (active) and 34.7 µM (active) | 43.6 µM (active) | 43.6 µM (active) | 21.9 µM (active) | 24.5 µM (active) | inactive | – | – |
| CCCCCCCCCCCCOCCOCCOCCOCCOCCOCCOCCOCCOCCO | 10.7 µM (active) | 6.01 µM (active) | – | 13.4 µM (active) | 23.9 µM (active) | – | 23.9 µM (active) | 23.9 µM (active) | inactive | 4.77 µM (active) | – |
| O=C(O)c1cc(O)c2ccccc2c1O | 19.5 µM (active) | 38.9 µM (active) | 17.4 µM (active) | – | 43.6 µM (active) | 21.9 µM (active) | 43.6 µM (active) | 24.5 µM (active) | – | 38.9 µM (active) | – |
| COC(=O)Nc1nc2ccc(C(=O)c3ccccc3)cc2[nH]1 | inactive | – | inactive | inactive | inactive | inactive | inactive | 0.268 µM (active) | inactive | 0.477 µM (active) | – |
| CC(C)(C)c1ccc(C(O)CCCN2CCC(C(O)(c3ccccc3)c3ccccc3)CC2)cc1 (centres undefined) | 7.56 µM (active) | – | 10.7 µM (active) | 9.52 µM (active) | 10.7 µM (active) | 5.35 µM (active) | 8.49 µM (active) | 5.35 µM (active) | – | – | – |
| O=[N+]([O-])c1ccc(F)c(Cl)c1 | inactive | – | inactive | inactive | inactive | inactive | inactive | inactive | – | – | 14.6% (inactive) |
| COC(=O)c1ccccc1C | inactive | – | inactive | inactive | – | inactive | inactive | inactive | inactive | – | -4.12% (inactive) |
| CC(C)=CCC1=C(O)c2ccccc2C(=O)C1=O | inactive | – | inactive | inactive | inactive | inactive | inactive | inactive | inactive | 24.4 µM (active) | – |
| CCCC[P+](C)(CCCC)CCCC | inactive | – | inactive | inactive | inactive | inactive | inactive | inactive | – | – | – |
